Screens (PubChem BioAssay)
D2 antag – HTS Assay for Allosteric Antagonists of the Human D2 Dopamine Receptor: Primary Screen for Antagonists. D(2) dopamine receptor (Homo sapiens), P14416. HEK293 TREx D2 cells, calcium flux, dopamine EC80. inhibition, % at 10 µM. 340,000 tested, 2% active. AID 485344, 2010; in the data active means inhibition above about 30%; inactive means below that, where a call was filed
Target sequence (P14416 whole entry, looked up): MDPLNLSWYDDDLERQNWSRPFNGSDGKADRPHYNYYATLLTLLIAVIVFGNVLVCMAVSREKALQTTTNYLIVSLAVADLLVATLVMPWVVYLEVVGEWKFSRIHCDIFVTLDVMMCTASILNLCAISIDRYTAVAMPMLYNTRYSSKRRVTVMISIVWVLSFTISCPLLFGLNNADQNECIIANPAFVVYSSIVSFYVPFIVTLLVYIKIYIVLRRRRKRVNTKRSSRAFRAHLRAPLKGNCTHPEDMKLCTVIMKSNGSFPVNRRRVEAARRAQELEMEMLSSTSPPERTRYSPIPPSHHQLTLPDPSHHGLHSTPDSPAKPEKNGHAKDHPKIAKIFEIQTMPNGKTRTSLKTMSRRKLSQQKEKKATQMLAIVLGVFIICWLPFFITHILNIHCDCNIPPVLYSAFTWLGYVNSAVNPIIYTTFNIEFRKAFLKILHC
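Calcium mobilization kinetics were recorded at 1 s intervals in tetracycline-induced HEK293 T-REx D2 cells, first for 180 s after compound addition and then 180 s after EC80 dopamine.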
D2 PAM-1 – Beta-Arrestin HTS for Positive Allosteric Modulators of the Human D2 Dopamine Receptor: Potentiators | potentiation, % (no concentration beside the values) | DiscoveRx D2 beta-arrestin cells, luminescence, 90 min; 100% = 57 uM dopamine signal | 360,000 tested, 0.23% active; in the data active means potentiation above about 50%; inconclusive means mostly about 30% to 49%
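PathHunter beta-arrestin assay in DiscoveRx D2 cells. Compounds were added with an EC20 of dopamine (50 nM final) for 90 min at 37 deg C. Luminescence was read 1 h after detection reagent, with 57 uM dopamine as the EC100 control.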
D2 PAM-2 – HTS Assay for Positive Allosteric Modulators of the Human D2 Dopamine Receptor: Primary Screen for Potentiators. D(2) dopamine receptor (Homo sapiens), P14416. AID 485347, 2010. 340,000 tested, 0.34% active. HEK293 T-REx D2, calcium flux, EC20 dopamine potentiation. potentiation, % at 10 µM;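 active means potentiation over 3 SD above the plate norm, cut at about 30% in these data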
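Using a no-wash calcium dye in inducible, force-coupled HEK293 Trex cells expressing D2, we tracked fluorescence each second for 180 s after compound, then for 180 s after EC20 dopamine to detect augmented signalling.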
D2 ag-1 – HTS Assay for Allosteric Agonists of the Human D2 Dopamine Receptor: Primary Screen for Agonists | 340,000 tested, 0.53% active | HEK293 T-REx D2 cells, calcium flux agonist mode | activation, % at 2 µM | AID 485358, 2010 | D(2) dopamine receptor (Homo sapiens), P14416;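 active means activation over 3 SD above normal in the single-dose calcium agonist read, cut at about 30% in these data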
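Tetracycline-induced HEK293 Trex cells with D2 receptor force-coupled to calcium signaling, plated overnight at 30 C and loaded with no-wash calcium dye. Calcium flux read kinetically for 180 s after compound addition; responses flag agonists.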
D2 ag-2 – Beta-Arrestin HTS for Positive Allosteric Modulators of the Human D2 Dopamine Receptor: Agonists; DiscoveRx PathHunter D2 beta-arrestin, luminescence, 90 min; 100% = 57 uM dopamine signal; activation, % (no concentration beside the values); 360,000 tested, 0.084% active; D(2) dopamine receptor (Homo sapiens), P14416; in the data active means activation above about 40%; inconclusive means between about 15% and that limit
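DiscoveRx PathHunter D2 beta-arrestin cells (2,100/well) attached overnight, then compound-stimulated 90 min at 37 C in HBSS/10 mM HEPES/0.1% Tween-20 buffer; beta-galactosidase complementation read by luminescence after 1 h at ambient temperature. Dopamine 57 uM final (EC100) as control.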
Each line names hits and unclear results; the compound was inactive in the other large screens; ! = repeats disagree. Only some compounds are listed: those with a hit (about 2.4% of all), similar ones and a draw of the others.

Cc1c(C)n(C(=O)CN2CCN(c3ccccc3)CC2)c2ccccc12	none
CCN(C(=O)CSc1cc(C)c2cccc(C)c2n1)C1CCS(=O)(=O)C1 (stereo not given)	none
CC(C)(C)C1COc2ccccc2N1C(=O)c1ccccc1Cl (stereo not given)	none
O=C(CCCCCn1c(=O)[nH]c2ccsc2c1=O)N1CCCCC1	none
CCc1ccccc1NC(=O)N1CCCC(CCC(=O)N(C)CCc2ccccn2)C1 (stereo not given)	D2 antag 33
CCOc1ccccc1N1CCN(C(=O)c2cc3c(s2)CCC3)CC1	D2 antag 35.3
CC1(C)CC(=O)c2cc(OCC(=O)NCCN3CCCc4ccccc43)ccc2O1	D2 ag-1 33.5
CCCN1CCC(Oc2cccc(C(=O)NCCc3ccccc3)c2)CC1	D2 PAM-2 31
Cc1cccc(NS(=O)(=O)c2ccccc2)n1	D2 antag 31
OC(COc1ccccc1CNCc1cccnc1)CN1CCc2ccccc2C1 (stereo not given)	none
CC(CN1CCN(Cc2ccccc2)CC1)c1ccccc1 (stereo not given)	none
Brc1cnc2nc[nH]c2c1	none (no result: D2 antag, D2 PAM-2, D2 ag-1)
Cc1ccc(CNC(=O)CO/N=C/c2ccc(C(C)(C)C)cc2)cc1	D2 antag 38
O=C(Nc1ccc(Nc2ccccc2)cc1)C(Cl)(Cl)Cl	none
COc1cccc(CNCC(=O)NC(=O)NC2CCCC2)c1	none (no result: D2 antag, D2 PAM-2, D2 ag-1)
Cc1cccc(OCC(=O)OC(C)C(=O)Nc2ccc(Cl)cn2)c1 (stereo not given)	none
CCn1cnc2sc(C(=O)N3CCN(Cc4ccc5c(c4)OCO5)CC3)c(C)c2c1=O	D2 ag-1 33 (no result: D2 PAM-1, D2 ag-2)
COc1ccc(Nc2nc(N)nc(CN3CCC(C)CC3)n2)cc1	none
COc1ccc(NC(=O)CC2C(=O)N(c3cccc(OC)c3)C(=O)N2CCc2cccs2)cc1 (stereo not given)	none (no result: D2 antag, D2 PAM-1, D2 ag-1, D2 ag-2)
Cc1ccc(C)c(OCC(=O)N(Cc2nnc(-c3ccccc3Cl)o2)C2CC2)c1	D2 antag 33.4
CCCCCOP(=O)(OCCCCC)C1(NS(=O)(=O)c2ccccc2)C=CC(=O)c2ccccc21 (stereo not given)	D2 PAM-1 90, D2 ag-2 inconclusive
COc1ccccc1-c1csc(C(O)c2ccc(F)c(F)c2)n1 (stereo not given)	none (no result: D2 antag, D2 PAM-2, D2 ag-1)
CCOC(=O)C(C(=O)OCC)c1cc(Br)c2noc3c2c1C(=O)c1ccccc1-3	D2 PAM-1 91
Cc1cccc(CCNC(=O)C2CCN(S(=O)(=O)c3c(C)nn(C)c3C)CC2)c1	D2 antag 32
CC(C)CCn1c(CN2CCN(c3cccc(Cl)c3)CC2)nc2c1c(=O)n(C)c(=O)n2C	D2 antag 47
CCOC(=O)Nc1sc2c(c1C#N)CCCC2	none
Cc1cc2oc(=O)cc(CN3CCN(S(=O)(=O)c4ccc5c(c4)OCCO5)CC3)c2cc1C	none
COc1cc(C(=O)Nc2ccc(C)cc2)c2ccccc2n1	none
CCOC1=C2[C@H](c3ccc(CC)cc3)N(S(=O)(=O)c3ccc(C)cc3)C[C@H]2C(C#N)(C#N)C(C#N)(C#N)C1	none (no result: D2 antag, D2 PAM-2, D2 ag-1)
CCN(Cc1ccccc1)S(=O)(=O)c1ccc(C(=O)Nc2nnc(-c3ccccc3OC)o2)cc1	D2 antag 42
C=CCNC(=O)c1ccc(N(Cc2ccc(Cl)cc2)S(C)(=O)=O)cc1	none
Cc1onc(C(=O)N2CCN(c3ccccc3F)CC2)c1-c1ccccc1Cl	D2 PAM-2 34.1
CC(=O)Nc1ccc(NS(=O)(=O)c2ccc(C)cc2)cc1[N+](=O)[O-]	none
O=P(c1ccccc1)(c1ccccc1)C(O)c1cccs1 (stereo not given)	none (no result: D2 antag, D2 PAM-2, D2 ag-1)
CC(C)CN1C(=O)C(=O)N(CC(=O)NC(C)CCc2ccccc2)C1=O (stereo not given)	D2 antag 52
Cc1ccc2nc(SCC(=O)N3CCCCCC3)nc(=O)n2c1	none
COc1ccc(Br)cc1C1Nc2ccccc2C(=O)N1NC(=O)c1ccncc1 (stereo not given)	D2 PAM-2 30
CN(Cc1c(F)cccc1Cl)C(=O)CNC(=O)c1sc2ccccc2c1Cl	none
CCc1ccc(C(=O)NC2=NC(c3ccccc3F)CC(=O)N2)cc1 (stereo not given)	none (no result: D2 antag, D2 PAM-1, D2 ag-2)
O=[N+]([O-])c1ccc(N/N=C/c2ccccc2O)cc1	D2 antag 36
Cc1c(CN2CCCCC2)c(O)n(CCCO)c(=O)c1C#N	none
Cc1ccc(N2C(=O)C3C(C2=O)C(C(=O)c2ccc(Cl)cc2)N2CCCC32)cc1 (stereo not given)	D2 antag 33
CCOc1ccc(NC(=O)c2cnn3c2NC(C)=C(C(=O)Nc2ccc(Cl)cc2)C3c2ccc(OC)c(OC)c2)cc1 (stereo not given)	none (no result: D2 antag, D2 PAM-1, D2 ag-1, D2 ag-2)
Oc1ccc(N2CCN(Cc3cc4c(cc3Br)OCCO4)CC2)cc1	none
COc1ccc(C(CNC(=O)c2ccc(C)c(S(=O)(=O)Nc3ccccc3OC)c2)N2CCCC2)cc1 (stereo not given)	D2 antag 49
COc1ccc(S(=O)(=O)Nc2cc3c4c(c2)CCN4C(=O)CC3)cc1OC	none
Cn1c(=O)[nH]c(=O)c2c1nc(N1CCCCCC1)n2CCN1CCCCCC1	D2 antag 39.9
COc1cccc(CN(Cc2ccccc2F)S(=O)(=O)c2ccc(S(=O)(=O)NCc3ccccc3)cc2)c1	D2 antag 43
Cc1cc2c(cc1S(=O)(=O)Nc1cccc(C(F)(F)F)c1)OCCN2C	none (no result: D2 antag, D2 PAM-1, D2 ag-2)
Cc1ccc(C(=O)Nc2ccc(C(F)(F)F)n(C)c2=O)cc1	D2 PAM-2 32
Cc1cc(C)cc(-n2ccnc(NCCc3ccccc3)c2=O)c1	none (no result: D2 antag, D2 PAM-1, D2 ag-2)
Cc1ccc(S(=O)(=O)NC(=O)Nc2cccc([N+](=O)[O-])c2)cc1	D2 antag 68
O=C(NCc1ccc2c(c1)OCO2)C(=O)NCC1CCCO1 (stereo not given)	none
COC(=O)C1(C)Cc2cc(OC(C)=O)c(OC(C)=O)cc2N1 (stereo not given)	none (no result: D2 PAM-1, D2 ag-2)
O=C(Nc1ccc(O)cc1C(=O)O)c1ccc(NC(=O)c2ccco2)cc1	D2 antag 46
CS(=O)(=O)N1CCC(C(=O)N2CCN(c3cccc(Cl)c3)CC2)CC1	none (no result: D2 PAM-2)
O=C(CN1C(=O)NC2(CCCCCC2)C1=O)N1CCN(c2ccc(F)cc2)CC1	none
CC1(C)CC(=O)c2sc(NS(=O)(=O)Cc3ccccc3)nc2C1	D2 PAM-2 34
CN(CC(=O)Nc1ccc(Cl)c(C(F)(F)F)c1)C(=O)c1cccs1	none
O=C(NCc1ccccc1)C1CCCN(C(=O)c2ccc(F)cc2)C1 (stereo not given)	none
O=c1cc(C(F)(F)F)[nH]c2c(OC(F)(F)F)cccc12	none
CCN(CC)c1ccc(/C=C2\C(=N)N3N=C(CC(=O)N4CCOCC4)SC3=NC2=O)cc1	D2 ag-1 33.4
